From PubChem BioAssay AID602454 (National Center for Advancing Translational Sciences (NCATS), 2012)
Inconclusive results are not listed. Calls of active or inactive are those of the source. The rule behind the calls is not given here.

assay: qHTS Assay for Inhibitors of Influenza NS1 Protein Function: Viral Replication TCID50; conditions: Influenza virus replication in cells, at 10 µM, stronger effect = lower value
Description: Influenza is a world-wide public health problem and emerging forms of the virus have the potential to cause a pandemic of equal or greater magnitude to the outbreaks recorded in 1918, 1957 or 1968. Vaccine development is proceeding and there also exist two classes of anti-influenza compounds. However these therapeutic modalities are neither fully effective nor widely enough available to fulfill global needs. In addition their potential usefulness against newly emergent strains is not known. Efforts are needed to develop novel agents against influenza virus, including broad-spectrum agents. Identification of small molecules that inhibit NS1 function either directly or by interfering with specific cellular pathways may be a key to increasing our defense against the virus.
We have miniaturized and optimized a cell based assay in which NS1 from influenza A is expressed in the budding yeast S. cerevisiae. NS1 is a multi-functional protein that counters the host innate immune response and facilitates viral versus cellular gene expression. Expression of NS1 causes a pronounced slow growth phenotype in yeast due to its intrinsic molecular activities. Small molecules that suppress the slow growth phenotype can be identified by a straightforward growth recovery assay using optical density (OD) as the measurement. The same yeast strain not expressing NS1 was used as positive control in the yeast growth recovery assay.
Hits resulting from the primary screen and other follow-up screens, were tested in two concentrations in this viral replication assay.
NIH Chemical Genomics Center [NCGC]
NIH Molecular Libraries Probe Centers Network [MLPCN]
Assay Submitter (PI): Daniel Engel, University of Virgina
Cell monolayers were infected at an m.o.i. of 0.1 for 48 h in the presence or absence of the compound, which was added at the beginning of infection. Virus titres were determined by TCID50 analysis (Reed, L. J. & Muench, H. (1938). A simple method of estimating fifty per cent endpoints. Am J Epidemiol 27, 493-497)

Compound	viral titer (log10 TCID50)
COc1cc(-c2c(C#N)c(=O)[nH]c3c2c(C)nn3-c2ccccc2)ccc1O	7.66 (active)
COc1ccc(-c2ccnc3c2c(C)nn3-c2ccc(F)cc2)cc1OC	8.66 (active)
COc1ccc(-c2c(C#N)c(N)nc3c2c(C)nn3-c2ccc(F)cc2)cc1OC	8.66 (active)
COc1ccc(-c2c3c(C)nn(-c4ccccc4)c3nc3[nH]c(=O)[nH]c(=O)c23)cc1O	8.66 (active)
COc1ccc(-c2c(C#N)c(=O)[nH]c3c2c(C)nn3-c2ccc(F)cc2)cc1OC	9 (active)
COc1cc(-c2ccnc3c2c(C)nn3-c2ccc(F)cc2)ccc1O	8.68 (active)
COc1ccc(-c2c(C#N)c(N)nc3c2c(C)nn3-c2ccc(C)cc2)cc1OC	9 (active)
COc1cc(-c2c(C(=O)O)cnc3c2c(C)nn3-c2ccc(F)cc2)ccc1O	8.5 (active)
COc1ccc(-c2c(C#N)c(N)nc3c2c(C)nn3-c2ccc(Cl)cc2)cc1OC	9 (active)
COc1cc(-c2c(C#N)c(N)nc3c2c(C)nn3-c2ccc(F)cc2)cc(OC)c1OC	9 (active)
COc1cccc(-c2ccnc3c2c(C)nn3-c2ccc(F)cc2)c1	8.5 (active)
COc1cccc(-n2nc(C)c3c(-c4ccc(O)c(OC)c4)ccnc32)c1	9 (active)
COc1cc(-c2c(C#N)c(=O)[nH]c3c2c(C)nn3-c2ccccc2)cc(OC)c1OC	7.66 (active)
COc1cc(-c2ccnc3c2c(C)nn3-c2cccc(F)c2)ccc1O	9 (active)
COc1cc(-c2c3c(C)nn(-c4ccccc4)c3nc3[nH]c(=O)[nH]c(=O)c23)ccc1O	8.66 (active)
COc1cc(-c2c(C#N)c(N)nc3c2c(C)nn3-c2ccc(C)c(C)c2)cc(OC)c1OC	9 (active)
COc1cc(-c2c(C#N)c(N)nc3c2c(C)nn3-c2ccc(C)cc2)ccc1O	8.5 (active)
COc1cc(-c2c(C#N)c(N)nc3c2c(C)nn3-c2ccc(C)cc2)cc(OC)c1OC	8.66 (active)
COc1ccc(-c2c3c(C)nn(-c4ccccc4)c3nc3[nH]c(=O)[nH]c(=O)c23)cc1OC	8.33 (active)
COc1cc(-c2c(C#N)c(N)nc3c2c(C)nn3-c2ccc(F)cc2)ccc1O	6 (active)

same assay, conditions: Influenza virus replication in cells, viral titer, at 5 µM, stronger effect = lower value

Compound	viral titer (log10 TCID50)
COc1cc(-c2c(C#N)c(=O)[nH]c3c2c(C)nn3-c2ccccc2)ccc1O	8.5
COc1ccc(-c2ccnc3c2c(C)nn3-c2ccc(F)cc2)cc1OC	9
COc1ccc(-c2c(C#N)c(N)nc3c2c(C)nn3-c2ccc(F)cc2)cc1OC	8.66
COc1ccc(-c2c3c(C)nn(-c4ccccc4)c3nc3[nH]c(=O)[nH]c(=O)c23)cc1O	8.66
COc1ccc(-c2c(C#N)c(=O)[nH]c3c2c(C)nn3-c2ccc(F)cc2)cc1OC	9
COc1cc(-c2ccnc3c2c(C)nn3-c2ccc(F)cc2)ccc1O	8.88
COc1ccc(-c2c(C#N)c(N)nc3c2c(C)nn3-c2ccc(C)cc2)cc1OC	9
COc1cc(-c2c(C(=O)O)cnc3c2c(C)nn3-c2ccc(F)cc2)ccc1O	8.88
COc1ccc(-c2c(C#N)c(N)nc3c2c(C)nn3-c2ccc(Cl)cc2)cc1OC	9
COc1cc(-c2c(C#N)c(N)nc3c2c(C)nn3-c2ccc(F)cc2)cc(OC)c1OC	9
COc1cccc(-c2ccnc3c2c(C)nn3-c2ccc(F)cc2)c1	9
COc1cccc(-n2nc(C)c3c(-c4ccc(O)c(OC)c4)ccnc32)c1	9
COc1cc(-c2c(C#N)c(=O)[nH]c3c2c(C)nn3-c2ccccc2)cc(OC)c1OC	8.5
COc1cc(-c2ccnc3c2c(C)nn3-c2cccc(F)c2)ccc1O	9
COc1cc(-c2c3c(C)nn(-c4ccccc4)c3nc3[nH]c(=O)[nH]c(=O)c23)ccc1O	8.66
COc1cc(-c2c(C#N)c(N)nc3c2c(C)nn3-c2ccc(C)c(C)c2)cc(OC)c1OC	9
COc1cc(-c2c(C#N)c(N)nc3c2c(C)nn3-c2ccc(C)cc2)ccc1O	8.5
COc1cc(-c2c(C#N)c(N)nc3c2c(C)nn3-c2ccc(C)cc2)cc(OC)c1OC	9
COc1ccc(-c2c3c(C)nn(-c4ccccc4)c3nc3[nH]c(=O)[nH]c(=O)c23)cc1OC	9
COc1cc(-c2c(C#N)c(N)nc3c2c(C)nn3-c2ccc(F)cc2)ccc1O	7.66
